# B1: unnamed (peptide)
# chain: VATSTSPKLPPRGKQ
# B2: unnamed (peptide)
# chain: VPPVPLPFGIPPFPM
# Target: AgAbp1
# Assay: SPOT peptide array binding signal intensity (averaged, normalized) (arbitrary units (background-subtracted, floor 0; scale differs between SH3 domains)); higher = stronger binding of the SH3 domain to the peptide
# Summary of the method: (§1)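 Binding signal is given in arbitrary units that differ between domains and is the normalized, background-subtracted spot intensity averaged across replicates. Each GST-SH3 fusion from one of four yeast species was made in E. coli BL21(DE3), purified on glutathione Sepharose and incubated at 10 μg/ml overnight at 4°C on cellulose-bound synthetic 15-mer peptides in which cysteines were replaced by serines. Detection used anti-GST antibody, an HRP anti-mouse secondary and luminol, followed by imaging and Genespotter quantification.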
row,Binder,SPOT peptide array binding signal intensity
1,B1,3
2,B2,3

# Target: AgBbc1
# Assay: as above
# Summary of the method: as §1
row,Binder,SPOT peptide array binding signal intensity
1,B1,548
2,B2,≤ 0

# Target: AgBem1-D1
# Assay: as above
# Summary of the method: as §1
row,Binder,SPOT peptide array binding signal intensity
1,B1,8.5
2,B2,288

# Target: AgBzz1-D1
# Assay: as above
# Summary of the method: as §1
row,Binder,SPOT peptide array binding signal intensity
1,B1,84
2,B2,6

# Target: AgBzz1-D2
# Assay: as above
# Summary of the method: as §1
row,Binder,SPOT peptide array binding signal intensity
1,B1,100
2,B2,10

# Target: AgCyk3
# Assay: as above
# Summary of the method: as §1
row,Binder,SPOT peptide array binding signal intensity
1,B1,≤ 0
2,B2,≤ 0

# Target: AgFus1
# Assay: as above
# Summary of the method: as §1
row,Binder,SPOT peptide array binding signal intensity
1,B1,5
2,B2,≤ 0

# Target: AgHof1
# Assay: as above
# Summary of the method: as §1
row,Binder,SPOT peptide array binding signal intensity
1,B1,9.5
2,B2,338

# Target: AgHse1
# Assay: as above
# Summary of the method: as §1
row,Binder,SPOT peptide array binding signal intensity
1,B1,24
2,B2,51

# Target: AgLsb1
# Assay: as above
# Summary of the method: as §1
row,Binder,SPOT peptide array binding signal intensity
1,B1,290
2,B2,2

# Target: AgLsb4
# Assay: as above
# Summary of the method: as §1
row,Binder,SPOT peptide array binding signal intensity
1,B1,4510
2,B2,≤ 0

# Target: AgMyo5
# Assay: as above
# Summary of the method: as §1
row,Binder,SPOT peptide array binding signal intensity
1,B1,≤ 0
2,B2,720

# Target: AgNbp2
# Assay: as above
# Summary of the method: as §1
row,Binder,SPOT peptide array binding signal intensity
1,B1,4
2,B2,5

# Target: AgRvs167
# Assay: as above
# Summary of the method: as §1
row,Binder,SPOT peptide array binding signal intensity
1,B1,745
2,B2,≤ 0

# Target: AgSho1
# Assay: as above
# Summary of the method: as §1
row,Binder,SPOT peptide array binding signal intensity
1,B1,18
2,B2,4

# Target: AgSla1-D1-D2
# Assay: as above
# Summary of the method: as §1
row,Binder,SPOT peptide array binding signal intensity
1,B1,3.5
2,B2,4

# Target: AgSla1-D3
# Assay: as above
# Summary of the method: as §1
row,Binder,SPOT peptide array binding signal intensity
1,B1,1.5
2,B2,5.75

# Target: CaAbp1-D1
# Assay: as above
# Summary of the method: as §1
row,Binder,SPOT peptide array binding signal intensity
1,B1,87
2,B2,8

# Target: CaAbp1-D2
# Assay: as above
# Summary of the method: as §1
row,Binder,SPOT peptide array binding signal intensity
1,B1,79.5
2,B2,11

# Target: CaBbc1
# Assay: as above
# Summary of the method: as §1
row,Binder,SPOT peptide array binding signal intensity
1,B1,521
2,B2,2.5

# Target: CaBem1-D1
# Assay: as above
# Summary of the method: as §1
row,Binder,SPOT peptide array binding signal intensity
1,B1,19.5
2,B2,20

# Target: CaBzz1-D1
# Assay: as above
# Summary of the method: as §1
row,Binder,SPOT peptide array binding signal intensity
1,B1,93
2,B2,32

# Target: CaBzz1-D2
# Assay: as above
# Summary of the method: as §1
row,Binder,SPOT peptide array binding signal intensity
1,B1,96.5
2,B2,≤ 0

# Target: CaCyk3
# Assay: as above
# Summary of the method: as §1
row,Binder,SPOT peptide array binding signal intensity
1,B1,≤ 0
2,B2,3

# Target: CaFus1
# Assay: as above
# Summary of the method: as §1
row,Binder,SPOT peptide array binding signal intensity
1,B1,80
2,B2,102

# Target: CaHof1
# Assay: as above
# Summary of the method: as §1
row,Binder,SPOT peptide array binding signal intensity
1,B1,0.5
2,B2,≤ 0

# Target: CaHse1
# Assay: as above
# Summary of the method: as §1
row,Binder,SPOT peptide array binding signal intensity
1,B1,37
2,B2,2.5

# Target: CaLsb1
# Assay: as above
# Summary of the method: as §1
row,Binder,SPOT peptide array binding signal intensity
1,B1,1
2,B2,0.25

# Target: CaLsb4
# Assay: as above
# Summary of the method: as §1
row,Binder,SPOT peptide array binding signal intensity
1,B1,3500
2,B2,27.5

# Target: CaMyo5
# Assay: as above
# Summary of the method: as §1
row,Binder,SPOT peptide array binding signal intensity
1,B1,4.75
2,B2,296

# Target: CaNbp2
# Assay: as above
# Summary of the method: as §1
row,Binder,SPOT peptide array binding signal intensity
1,B2,88.5

# Target: CaRvs167
# Assay: as above
# Summary of the method: as §1
row,Binder,SPOT peptide array binding signal intensity
1,B2,1.33

# Target: CaRvs167-3
# Assay: as above
# Summary of the method: as §1
row,Binder,SPOT peptide array binding signal intensity
1,B2,2.5

# Target: CaSho1
# Assay: as above
# Summary of the method: as §1
row,Binder,SPOT peptide array binding signal intensity
1,B2,25

# Target: CaSla1-D1-D2
# Assay: as above
# Summary of the method: as §1
row,Binder,SPOT peptide array binding signal intensity
1,B2,34

# Target: CaSla1-D3
# Assay: as above
# Summary of the method: as §1
row,Binder,SPOT peptide array binding signal intensity
1,B2,25.8

# Target: ScAbp1
# Assay: as above
# Summary of the method: as §1
row,Binder,SPOT peptide array binding signal intensity
1,B2,≤ 0

# Target: ScBbc1
# Assay: as above
# Summary of the method: as §1
row,Binder,SPOT peptide array binding signal intensity
1,B2,≤ 0

# Target: ScBem1-D1
# Assay: as above
# Summary of the method: as §1
row,Binder,SPOT peptide array binding signal intensity
1,B2,1

# Target: ScBzz1-D1
# Assay: as above
# Summary of the method: as §1
row,Binder,SPOT peptide array binding signal intensity
1,B2,≤ 0

# Target: ScBzz1-D2
# Assay: as above
# Summary of the method: as §1
row,Binder,SPOT peptide array binding signal intensity
1,B2,2.5

# Target: ScCyk3
# Assay: as above
# Summary of the method: as §1
row,Binder,SPOT peptide array binding signal intensity
1,B2,2.5

# Target: ScFus1
# Assay: as above
# Summary of the method: as §1
row,Binder,SPOT peptide array binding signal intensity
1,B2,≤ 0

# Target: ScHof1
# Assay: as above
# Summary of the method: as §1
row,Binder,SPOT peptide array binding signal intensity
1,B2,144

# Target: ScHse1
# Assay: as above
# Summary of the method: as §1
row,Binder,SPOT peptide array binding signal intensity
1,B2,47

# Target: ScLsb1
# Assay: as above
# Summary of the method: as §1
row,Binder,SPOT peptide array binding signal intensity
1,B2,0.75

# Target: ScLsb2
# Assay: as above
# Summary of the method: as §1
row,Binder,SPOT peptide array binding signal intensity
1,B2,≤ 0

# Target: ScLsb3
# Assay: as above
# Summary of the method: as §1
row,Binder,SPOT peptide array binding signal intensity
1,B2,6.5

# Target: ScLsb4
# Assay: as above
# Summary of the method: as §1
row,Binder,SPOT peptide array binding signal intensity
1,B2,≤ 0

# Target: ScMyo3
# Assay: as above
# Summary of the method: as §1
row,Binder,SPOT peptide array binding signal intensity
1,B2,867

# Target: ScMyo5
# Assay: as above
# Summary of the method: as §1
row,Binder,SPOT peptide array binding signal intensity
1,B2,308

# Target: ScNbp2
# Assay: as above
# Summary of the method: as §1
row,Binder,SPOT peptide array binding signal intensity
1,B2,23

# Target: ScPex13
# Assay: as above
# Summary of the method: as §1
row,Binder,SPOT peptide array binding signal intensity
1,B2,772

# Target: ScRvs167
# Assay: as above
# Summary of the method: as §1
row,Binder,SPOT peptide array binding signal intensity
1,B2,0.333

# Target: ScSho1
# Assay: as above
# Summary of the method: as §1
row,Binder,SPOT peptide array binding signal intensity
1,B2,41

# Target: ScSla1-D1-D2
# Assay: as above
# Summary of the method: as §1
row,Binder,SPOT peptide array binding signal intensity
1,B2,≤ 0

# Target: ScSla1-D3
# Assay: as above
# Summary of the method: as §1
row,Binder,SPOT peptide array binding signal intensity
1,B2,7.5

# Target: SpAbp1-D1
# Assay: as above
# Summary of the method: as §1
row,Binder,SPOT peptide array binding signal intensity
1,B2,2

# Target: SpBbc1
# Assay: as above
# Summary of the method: as §1
row,Binder,SPOT peptide array binding signal intensity
1,B2,1.5

# Target: SpBzz1-D1
# Assay: as above
# Summary of the method: as §1
row,Binder,SPOT peptide array binding signal intensity
1,B2,236

# Target: SpBzz1-D2
# Assay: as above
# Summary of the method: as §1
row,Binder,SPOT peptide array binding signal intensity
1,B2,1.5

# Target: SpCyk3
# Assay: as above
# Summary of the method: as §1
row,Binder,SPOT peptide array binding signal intensity
1,B2,1

# Target: SpHof1
# Assay: as above
# Summary of the method: as §1
row,Binder,SPOT peptide array binding signal intensity
1,B2,4

# Target: SpHof1-2
# Assay: as above
# Summary of the method: as §1
row,Binder,SPOT peptide array binding signal intensity
1,B2,9.5

# Target: SpHof1-3
# Assay: as above
# Summary of the method: as §1
row,Binder,SPOT peptide array binding signal intensity
1,B2,7

# Target: SpHse1
# Assay: as above
# Summary of the method: as §1
row,Binder,SPOT peptide array binding signal intensity
1,B2,70.8

# Target: SpLsb1
# Assay: as above
# Summary of the method: as §1
row,Binder,SPOT peptide array binding signal intensity
1,B2,≤ 0

# Target: SpLsb4
# Assay: as above
# Summary of the method: as §1
row,Binder,SPOT peptide array binding signal intensity
1,B2,51.5

# Target: SpMyo1
# Assay: as above
# Summary of the method: as §1
row,Binder,SPOT peptide array binding signal intensity
1,B2,775

# Target: SpNbp2
# Assay: as above
# Summary of the method: as §1
row,Binder,SPOT peptide array binding signal intensity
1,B2,7

# Target: SpPex13
# Assay: as above
# Summary of the method: as §1
row,Binder,SPOT peptide array binding signal intensity
1,B2,9.5

# Target: SpRvs167
# Assay: as above
# Summary of the method: as §1
row,Binder,SPOT peptide array binding signal intensity
1,B2,24.5

# Target: SpSla1-D1-D2
# Assay: as above
# Summary of the method: as §1
row,Binder,SPOT peptide array binding signal intensity
1,B2,3

# Target: SpSla1-D3
# Assay: as above
# Summary of the method: as §1
row,Binder,SPOT peptide array binding signal intensity
1,B2,6
